# Bioassay records deposited in PubChem by Broad Institute.
# Only a selection was taken, and hits are over-represented in it overall.
# IDE exosite inh: exo-site inhibitors of human insulin-degrading enzyme. P14735. purified IDE, FL-6b probe fluorescence polarization; hits give low values. z-score at 20 µM. 6.3% of 17,000 active. AID 1259349;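 active = z-score of -3 or lower, meaning strong loss of probe binding signal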;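 also: His-tagged human IDE residues 42-1019 made in E. coli with 30 nM FL-6b probe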
# Target sequence (P14735 42-1019 limits assumed): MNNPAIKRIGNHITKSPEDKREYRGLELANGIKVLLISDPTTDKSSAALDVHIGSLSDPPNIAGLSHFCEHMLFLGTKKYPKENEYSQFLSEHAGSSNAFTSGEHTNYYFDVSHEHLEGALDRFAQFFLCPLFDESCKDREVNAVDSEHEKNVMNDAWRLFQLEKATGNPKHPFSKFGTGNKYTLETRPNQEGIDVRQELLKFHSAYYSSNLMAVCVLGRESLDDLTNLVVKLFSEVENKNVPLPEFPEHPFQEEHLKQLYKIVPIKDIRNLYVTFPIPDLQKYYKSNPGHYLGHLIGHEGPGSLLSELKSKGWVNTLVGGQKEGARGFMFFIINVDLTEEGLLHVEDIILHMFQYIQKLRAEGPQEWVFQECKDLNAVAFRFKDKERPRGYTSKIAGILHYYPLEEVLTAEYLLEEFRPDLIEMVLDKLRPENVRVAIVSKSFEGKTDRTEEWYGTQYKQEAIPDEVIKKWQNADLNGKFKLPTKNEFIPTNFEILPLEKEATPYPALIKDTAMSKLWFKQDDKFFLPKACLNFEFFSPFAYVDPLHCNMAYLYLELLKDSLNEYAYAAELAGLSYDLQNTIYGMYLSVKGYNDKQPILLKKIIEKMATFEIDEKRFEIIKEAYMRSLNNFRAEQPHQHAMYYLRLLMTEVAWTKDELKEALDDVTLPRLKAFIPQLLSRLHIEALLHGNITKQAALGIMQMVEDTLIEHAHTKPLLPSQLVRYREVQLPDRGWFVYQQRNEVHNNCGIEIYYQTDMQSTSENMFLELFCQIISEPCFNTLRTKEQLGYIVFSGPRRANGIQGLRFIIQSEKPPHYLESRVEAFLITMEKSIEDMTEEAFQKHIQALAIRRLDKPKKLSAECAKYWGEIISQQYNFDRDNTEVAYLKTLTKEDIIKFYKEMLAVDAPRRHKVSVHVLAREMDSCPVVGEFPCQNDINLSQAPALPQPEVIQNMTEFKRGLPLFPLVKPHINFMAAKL
# * hit, by the source's call.
SMILES,IDE exosite inh
Cc1ccccc1S(=O)(=O)N1[C@@H](C#N)[C@@H](c2ccc(-c3ccc(F)cc3)cc2)[C@@H]1CO,4.4
O=C(Cc1ccccc1)N1CC(=O)N2[C@H](CO)[C@H](c3ccc(C#CCc4ccccc4)cc3)[C@H]2C1,-4.3*
COc1ccccc1C#Cc1ccc([C@H]2[C@@H](C#N)N(C(=O)C3CCC3)[C@H]2CO)cc1,-4.9*
Cc1ccccc1-c1ccc([C@@H]2[C@@H](CO)N3CCCCN(C(=O)NC4CCCC4)C[C@H]23)cc1,-15*
COc1ccc(NC(=O)N2CCCCN3[C@H](CO)[C@H](c4ccc(-c5ccccc5C)cc4)[C@@H]3C2)cc1,-0.82
COc1cc(CN2[C@@H]3CNC[C@H]2C3c2ccc(-c3ccc(C)cc3)cc2)cc(OC)c1 (some centres not stated),0.19
CN1C(=O)c2cc(NC(=O)Cc3cccs3)ccc2OC[C@H]2O[C@H](CC(=O)NCCc3ccncc3)CC[C@H]21,-1.5
COc1cccc(-c2ccc([C@H]3[C@H]4CN(C(=O)C5CCOCC5)CC(=O)N4[C@H]3CO)cc2)c1,-0.85
CO[C@H]1CC[C@@H]2CCOc3c(C#N)cccc3C(=O)N(C)C[C@H](OC)[C@@H](C)C(=O)N(C)C[C@H]1O2,1
C[C@@H]1CCCCO[C@H](CN(C)C(=O)CCC(F)(F)F)[C@@H](C)CN([C@@H](C)CO)C(=O)c2cc(NC(=O)C3CCCCC3)ccc2O1,0.52
Cn1cnc(S(=O)(=O)N2CCCCN3[C@H](CO)[C@H](c4ccc(-c5cccc(F)c5)cc4)[C@@H]3C2)c1,2.5
COc1cccc(C#Cc2ccc([C@@H]3[C@H]4CN(S(=O)(=O)c5ccccc5C)CC(=O)N4[C@H]3CO)cc2)c1,-0.49
OC[C@H]1[C@@H](c2ccc(C#Cc3ccccc3)cc2)[C@@H]2CN(CC3CCOCC3)CCCCN12,-5.4*
O=C(Cc1ccncc1)N1CC(=O)N2[C@H](C1)[C@@H](c1ccc(C3=CCCC3)cc1)[C@@H]2CO,1.9
Cc1ccccc1S(=O)(=O)N1CCCCN2[C@@H](CO)[C@@H](c3ccc(-c4cccnc4)cc3)[C@@H]2C1,-14*
CS(=O)(=O)N1CC(=O)N2[C@@H](CO)[C@H](c3ccc(C#Cc4cccc(F)c4)cc3)[C@@H]2C1,-2.9
COc1ccccc1NC(=O)N1CC(=O)N2[C@H](CO)[C@@H](c3ccc(C#CCC(C)C)cc3)[C@@H]2C1,1.3
COc1cccc(C(=O)Nc2ccc3c(c2)C(=O)N(C)[C@@H]2CC[C@@H](CC(=O)NCc4ccc(F)cc4)O[C@H]2CO3)c1,-0.98
COc1ccccc1-c1ccc([C@H]2[C@@H](CO)N(C(=O)C3CCCCC3)[C@H]2C#N)cc1,-3.3*
O=C(c1ccccc1)N1CC(=O)N2[C@@H](CO)[C@@H](c3ccc(C#CC4CC4)cc3)[C@@H]2C1,1
O=C(NC1CCCCC1)N1CC(=O)N2[C@H](CO)[C@H](c3ccc(/C=C/c4ccccc4)cc3)[C@@H]2C1,-10*
O=C(C1CC1)N1CC(=O)N2[C@H](C1)[C@@H](c1ccc(-c3ccccc3F)cc1)[C@@H]2CO,-8.1*
O=C(Nc1ccc(F)cc1)N1CC(=O)N2[C@H](C1)[C@H](c1ccc(-c3cccc(F)c3)cc1)[C@@H]2CO,-1.3
CN(C)CC(=O)N1CCCCN2[C@H](CO)[C@H](c3ccc(-c4ccccc4)cc3)[C@H]2C1,2.3
OC[C@H]1[C@@H](c2ccc(C#Cc3ccccc3F)cc2)[C@@H]2CN(Cc3cncnc3)CCCCN12,-15*
SMILES,IDE exosite inh
COc1ccc(C#Cc2ccc([C@@H]3[C@@H](CO)N4C(=O)CN(C(=O)C5CCOCC5)C[C@H]34)cc2)cc1,1.6
O=C1CN(Cc2ccc(F)cc2)C[C@@H]2[C@H](c3ccc(Br)cc3)[C@H](CO)N12,1.9
COCC(=O)N1CCCCN2[C@H](C1)[C@H](c1ccc(C#Cc3ccc(OC)cc3)cc1)[C@@H]2CO,1.8
N#C[C@@H]1[C@@H](c2ccc(-c3ccncc3)cc2)[C@@H](CO)N1C(=O)C1CCC1,1.6
COc1cccc(NC(=O)Nc2ccc3c(c2)C(=O)N(C)C[C@H](OC)[C@@H](C)CN[C@H](C)CO3)c1,-1.2
COc1ccc2c3c(n(C)c2c1)[C@@H](CO)N(C)CC31CN(C(=O)Nc2c(C)noc2C)C1,0.18
COc1cccc(-c2cn(CC[C@H]3CC[C@@H](NS(=O)(=O)c4ccccc4Cl)[C@@H](CO)O3)nn2)c1,0.32
O=C(c1ccccc1F)N1CC(=O)N2[C@@H](CO)[C@@H](c3ccc(-c4cccnc4)cc3)[C@@H]2C1,-1.4
O=C(c1cccnc1)N1CC(=O)N2[C@@H](CO)[C@H](c3ccc(-c4cccnc4)cc3)[C@@H]2C1,-0.79
COc1ccc2c3c([nH]c2c1)[C@H](CO)N(Cc1ccccn1)CC31CCN(C(C)=O)CC1,-2.8
Cc1ccccc1-c1ccc(C2[C@@H]3CN(C(=O)Nc4ccc(F)cc4)C[C@H]2N3)cc1 (some centres not stated),-11*
Cc1ccccc1S(=O)(=O)N1CC(=O)N2[C@H](C1)[C@@H](c1ccc(C#CC3CC3)cc1)[C@@H]2CO,-0.15
COc1ccccc1-c1ccc([C@H]2[C@@H](CO)N(C(C)=O)[C@H]2CN(C)C(C)=O)cc1,0.14
COc1ccc(NC(=O)N2C[C@H](O)COC[C@H]3O[C@H](CC(=O)N4CCCCC4)CC[C@@H]32)cc1,1.3
O=C(NC1CCCCC1)N1CC(=O)N2[C@H](CO)[C@@H](c3ccc(-c4ccncc4)cc3)[C@H]2C1,-0.66
Cc1cccc(-c2ccc([C@H]3[C@@H](CO)N4CCCCN(Cc5ccncc5)C[C@@H]34)cc2)c1,-5.8*
O=C(N[C@@H]1CC[C@H](CC(=O)N2CCOCC2)O[C@H]1CO)c1cccc(F)c1,-0.91
COc1ccc2c3c(n(C)c2c1)[C@H](CO)N(C(=O)Cc1ccccn1)CC31CCN(C)CC1,-0.95
CC(=O)NC[C@@H]1[C@H](c2ccc(-c3cccc(F)c3)cc2)[C@@H](CO)N1C(C)=O,-0.33
COc1cccc(-c2ccc([C@@H]3[C@H]4CN(C(=O)C5CCC5)CC(=O)N4[C@H]3CO)cc2)c1,-9.3*
COc1ccc2c3c([nH]c2c1)[C@H](CO)N(Cc1ccc(Cl)cc1)CC31CN(S(C)(=O)=O)C1,-0.77
COc1ccccc1-c1ccc([C@H]2[C@H](C#N)N(C(=O)C3CC3)[C@H]2CO)cc1,-10*
O=C(CN1CCOCC1)N1C[C@@H]2N[C@H](C1)C2c1ccc(/C=C/c2ccccc2)cc1 (some centres not stated),-0.79
C/C=C/c1ccc([C@@H]2[C@H]3CN(C(=O)CN(C)C)CCCCN3[C@H]2CO)cc1,1.1
C/C=C/c1ccc([C@H]2[C@H](CO)N3C(=O)CN(Cc4ccccc4)C[C@@H]23)cc1,-0.13
SMILES,IDE exosite inh
CC(=O)NC[C@@H]1[C@H](c2ccc(-c3cccnc3)cc2)[C@H](CO)N1C(=O)C1CC1,1.3
CC(C)NC(=O)N1CCCCN2[C@H](CO)[C@H](c3ccc(C#C[C@H](C)O)cc3)[C@@H]2C1,-0.26
COc1ccccc1S(=O)(=O)N[C@H]1C=C[C@H](CC(=O)N2CCOCC2)O[C@@H]1CO,0.85
O=C(C1CC1)N1CC(=O)N2[C@H](CO)[C@H](c3ccc(C#CC4CCCC4)cc3)[C@H]2C1,1.7
C[C@H]1CN([C@@H](C)CO)C(=O)c2ccccc2-c2ccccc2CO[C@@H]1CN(C)C(=O)Nc1cccc(Cl)c1Cl,-0.067
O=C(c1cccnc1)N1CC(=O)N2[C@H](C1)[C@@H](c1ccc(-c3ccc(F)cc3)cc1)[C@@H]2CO,-1.9
